Measured values: PubChem BioAssay AID540277 (National Center for Advancing Translational Sciences (NCATS), 2011)
Out of some 320,000 compounds screened, about 55 (0.02%) were called active. About 3% were inconclusive and are not listed. Rule as the data show it: active = potentiation above about 80%; inconclusive = between about 30% and that limit; inactive = weaker than that. Many of the other results were omitted from the sample, so actives are more common in it than they were.

biological target: Transient receptor potential cation channel subfamily V member 1 (Homo sapiens) (UniProt Q8NER1); test: HTS Assay for Compounds that Act as Potentiators of the Vanilloid Receptor 1; conditions: TRPV1-expressing cells, Fluo-8 calcium influx, capsaicin EC20 potentiation; at 8.33 µM; stronger effect = higher value; also: 0% is about no effect
From the text: The transient receptor potential ion channel, family V, number 1, (TRPV1) is one of the most important molecular transducers of painful stimuli and a potential target for analgesic drug development. Although recent clinical trials with orthosteric antagonists have not produced a successful drug because of a hyperthermia side effect and their tendency to block thermal noxious pain, this ion channel is undeniably well placed in the pain pathway, and the idea of blocking pain signals before they enter the CNS is an excellent concept and of proven efficacy when TRPV1 agonists are used. We propose a new approach involving allosteric modulation to impose an activity-dependent constraint within the context of inflammation and tissue damage that would alter the responsiveness of the channel in a way that an orthosteric vanilloid antagonist cannot achieve. We believe that the allosteric modulator approach has not been explored for this target. The main goal of this proposal is to identify additional, new, potent allosteric modulators of TRPV1 that can be used to investigate TRPV1 function. Our recent report provides evidence of proof of concept, but the compounds are just at the edge of utility in terms of potency. […] The question of whether they can be used as analgesic agents is complex, but if suitable compounds are identified then testing for analgesic properties will be conducted. NIH Chemical Genomics Center [NCGC] NIH Molecular Libraries Probe Centers Network [MLPCN] MLPCN Grant: MH089480-1A1 Assay Submitter (PI): Michael Iadarola, National Institute of Dental and Cranofacial Research
Upon TRPV1 activation in TRPV1 cells, the channel opens and extracellular cations flow through the channel into the cytosol. A calcium binding dye (Fluo-8) becomes fluorescent when bound to calcium. This dye is pre-loaded into cells and is used as a marker for calcium influx. The amount of accumulated calcium is precisely quantified using the FDSS kinetic reader and the calcium dye. For the HTS assay, freshly prepared cells are plated at a density of 2000/well in 3 ul medium in 1536-well plates and cultured overnight at 35.5C. Cells will be loaded with 1 ul of the homogeneous calcium dye (ABD Bioquest) at room temperature for 40 to 90 minutes. Plates will be loaded into the FDSS kinetic reader and a 1 sec / cycle for 10 second baseline signal will be measured. Compound library will then be added with a pintool at 23 nl and measured kinetically for 3 minutes. This portion of the read is considered the agonist portion of the screen. Following the 3 minutes of incubation, an on board pipettor will deliver 1 ul of capsaicin for a final concentration equal to the EC20. Signal will be measured kinetically for an additional 2 minutes. This portion of the read is considered the allosteric enhancer portion of the screen. The FDSS reader has a standard filter set capable of measuring calcium bound Fluo-8 (ex=480 and em=520 nm).

Chain of Transient receptor potential cation channel subfamily V member 1 (Homo sapiens) (Q8NER1 whole entry, looked up): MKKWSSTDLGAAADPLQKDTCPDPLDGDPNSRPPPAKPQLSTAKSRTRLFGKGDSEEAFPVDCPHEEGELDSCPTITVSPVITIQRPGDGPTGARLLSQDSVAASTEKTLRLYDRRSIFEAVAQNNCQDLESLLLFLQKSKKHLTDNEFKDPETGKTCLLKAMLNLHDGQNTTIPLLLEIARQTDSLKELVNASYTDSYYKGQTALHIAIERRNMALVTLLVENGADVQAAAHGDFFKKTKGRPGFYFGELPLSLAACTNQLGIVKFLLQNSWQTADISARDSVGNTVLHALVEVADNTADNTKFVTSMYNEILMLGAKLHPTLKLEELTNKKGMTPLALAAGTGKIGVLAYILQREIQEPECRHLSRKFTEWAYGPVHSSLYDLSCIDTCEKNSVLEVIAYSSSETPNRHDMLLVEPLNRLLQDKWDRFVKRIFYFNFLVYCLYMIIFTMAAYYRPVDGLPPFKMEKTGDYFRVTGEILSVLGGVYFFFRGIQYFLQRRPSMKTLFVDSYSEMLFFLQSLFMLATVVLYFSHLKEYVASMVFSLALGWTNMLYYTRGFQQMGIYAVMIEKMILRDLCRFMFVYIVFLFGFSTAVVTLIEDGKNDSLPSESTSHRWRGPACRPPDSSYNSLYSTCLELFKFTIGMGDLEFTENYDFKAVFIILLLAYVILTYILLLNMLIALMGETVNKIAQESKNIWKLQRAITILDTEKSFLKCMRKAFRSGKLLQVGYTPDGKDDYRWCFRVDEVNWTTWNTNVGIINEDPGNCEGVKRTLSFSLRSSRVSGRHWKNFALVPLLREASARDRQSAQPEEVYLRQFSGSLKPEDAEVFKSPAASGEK

Compound	potentiation
COC(=O)c1sc2[nH]c(=S)n(N)c(=O)c2c1C	-11.7% (inactive)
Cc1ccc(-n2nc(C)c(C(=O)O)c2-n2cccc2)cc1	21.9% (inactive)
CC(C)N(C(=O)CN1CCN(S(=O)(=O)c2ccc(Br)s2)CC1)C(C)C	-18.3% (inactive)
Cc1ccc2ccc3c(c2n1)NS(=O)(=O)c1ccccc1-3	18.5% (inactive)
COc1ccccc1S(=O)(=O)NCc1ccc(C(=O)N(C)Cc2ccc(F)cc2)cc1	-20.6% (inactive)
O=C(Nc1ccccn1)C1CCN(S(=O)(=O)c2ccc3c(c2)OCCO3)CC1	1.92% (inactive)
COc1ccc(S(=O)(=O)N2CCOCC2)cc1NC(=O)CC1CC2CCC1C2 (centres undefined)	2% (inactive)
O=C(O)c1ccccc1N=N/C(=N/Nc1cc(S(=O)(=O)O)ccc1O)c1ccccc1	1.2% (inactive)
COc1ccc(CN2CCN(C(=O)c3cc(C4CC4)nn3-c3ccccc3)CC2)cc1F	1.31% (inactive)
Cc1ccc(OCCC(=O)Nc2ccc(S(=O)(=O)Nc3nccs3)cc2)cc1	17.5% (inactive)
CN(C)CCN=c1cc(-c2ccccc2)oc2ccc(Cl)cc12	-6.88% (inactive)
O=C(COC(=O)Cc1ccccc1F)NCCc1ccccc1	-16% (inactive)
COc1ccc(-c2cc(C(=O)NCCCN3CCCC3=O)c3ccccc3n2)cc1OC	-7.67% (inactive)
CCOC(=O)C1=C(COC(=O)[C@H](C)NS(=O)(=O)c2ccccc2F)NC(=O)NC1C (some centres undefined)	-3.56% (inactive)
COc1ccccc1C(=O)Nc1ccc(C)c(S(=O)(=O)N2CCCCC2)c1	-33.7% (inactive)
Oc1ccc(Cl)cc1C1C=C(c2ccc3c(c2)OCO3)NC(c2ccc(F)c(Br)c2)N1 (centres undefined)	3.03% (inactive)
COc1cc(OC)c(C(=S)N2CCCC2)cc1OC	-20.3% (inactive)
COc1ccccc1C(=O)Nc1ccc(OCC(=O)N2CCCCC2)cc1	-9.6% (inactive)
COC(=O)C(C)NC(=O)COc1ccc2ccccc2c1 (centres undefined)	3.51% (inactive)
O=C(NCCc1ccc(F)cc1)c1ccc2nccnc2c1	-3.52% (inactive)
Cc1ccc(NC(=S)N(Cc2ccco2)C(C)c2cccs2)cc1 (centres undefined)	141% (active)
CC1CC(=O)Nc2ccccc2N1C(=O)COc1ccc2cc(Br)ccc2c1 (centres undefined)	-0.32% (inactive)
Cc1cc(C)cc(-c2nnc(SCC(=O)NC3CC3)o2)c1	-9.15% (inactive)
Cc1ccc(NC(=S)N(CCCN2CCC(C)CC2)Cc2ccco2)cc1	8.22% (inactive)
COc1ccccc1CNC(=O)COC(=O)c1sc(C)nc1C	1.52% (inactive)
O=c1ccc(S(=O)(=O)N2CCCC2)cn1Cc1nc(-c2ccccc2)no1	-29.3% (inactive)
O=C(NCCN1CCOCC1)c1cccc(S(=O)(=O)Nc2ccc(F)cc2)c1	6.45% (inactive)

Compound	potentiation
CC1CCCN(C(=O)CN2C(=O)c3ccccc3S2(=O)=O)C1 (centres undefined)	7.53% (inactive)
Cc1ccn2c(=O)nc(SCC(=O)NCc3ccc4c(c3)OCO4)nc2c1	-6.94% (inactive)
CCCCn1c(SCC(=O)N2CCCC2=O)nc2cc(S(N)(=O)=O)ccc21	-9.34% (inactive)
CC1CCN(C(=O)COC(=O)c2cc(=O)[nH]c3ccccc23)CC1	-1.92% (inactive)
O=C(COC(=O)c1ccccc1)c1ccc2c(c1)OCCO2	3.76% (inactive)
CC1CCc2sc(C(=O)NCC(c3ccco3)N3CCCCC3)cc2C1 (centres undefined)	-4.62% (inactive)
COC(=O)c1ccc(-c2c(-c3ccccc3)ncc3cc(OC)c(OC)cc23)cc1	-0.0919% (inactive)
CC1CC1C(=O)OCC(=O)Nc1cccc(F)c1 (centres undefined)	-20.7% (inactive)
COc1ccc(-c2nc3c(c(SCC(=O)Nc4ccc(C(=O)O)cc4)n2)Cc2ccccc2O3)cc1	15.9% (inactive)
Cc1cccc(Nc2nnc(SCC(=O)c3c(N)n(C4CC4)c(=O)[nH]c3=O)s2)c1C	22.3% (inactive)
Cc1ccc(NC(=S)N(CCN2CCCCC2)Cc2ccco2)cc1C	2.55% (inactive)
CCCCn1nc(C(=O)Nc2cccc(C(=O)NC3CC3)c2)c2ccccc2c1=O	-5.5% (inactive)
Cc1ccc(C(=O)NNC(=O)c2ccc3c(c2)OCCO3)cc1	9.22% (inactive)
CN(CCOc1ccccc1)C(=O)c1cc(-c2ccco2)nc2ccccc12	1.05% (inactive)
CN(C)S(=O)(=O)c1cccc(NC(=O)COc2ccc3ccccc3c2)c1	2.88% (inactive)
Cc1c(C(=O)NNC(=O)c2ccncc2)oc2ccccc12	-17.2% (inactive)
O=C(COC(=O)CNC(=O)C1CCCCC1)Nc1cccc(F)c1	-7.91% (inactive)
O=C(NCc1ccccc1CN1CCCC1)c1cccc(S(=O)(=O)Nc2ccc(F)cc2)c1	-2.77% (inactive)
Cc1csc2nc(COC(=O)c3cccc(N(C)C)c3)cc(=O)n12	15% (inactive)
CCN(c1ccccc1)S(=O)(=O)c1ccc(OCC(=O)N2CCCC2)cc1	-12.3% (inactive)
CC(C)Oc1ccc(C(=O)NCC(=O)Nc2ccc3c(c2)CCC3)cc1	-17.6% (inactive)
Cn1c(SCC(=O)Nc2ccc(N3CCOCC3)cc2)nnc1C(F)(F)F	1.26% (inactive)
CN(Cc1cccs1)C(=O)CN1C(=O)c2ccccc2S1(=O)=O	-1.15% (inactive)
CC(C)n1ncc2c(C(=O)Nc3ccc(CC#N)cc3)cc(C3CC3)nc21	-24.2% (inactive)
Cc1noc(C)c1C(=O)NCC1COc2ccccc2O1 (centres undefined)	-2.08% (inactive)
COc1ccc(-c2sc3ccc(OC)cc3c2C#Cc2ccccn2)cc1	-1.97% (inactive)
COc1ccccc1N1CCN(CC(=O)Nc2ccnn2C2CCCC2)CC1	4.7% (inactive)
